Source: the supplement of paper PMC7156485
± gives the standard deviation of the averaged measurements.

Test system: TDF
Test: cell number relative to DMSO (% of DMSO); higher = more cells (less growth inhibition / toxicity)
Settings: concentration: 10 µM; 24 h
Procedure, shortened: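 H1.0 nuclear intensity or cell number is expressed as percent of the plate control, with the median of replicates taken. HCC1569 and TDF cells were treated with compounds at 10 µM for 24 h at 37 °C, in triplicate, then fixed and immunostained for H1.0 with DAPI as a nuclear stain. HCC1569 values were smoothed to correct for positional effects.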
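Note: TDF denotes transformed human dermal fibroblasts of mesenchymal origin.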

SMILES | cell number
CCCCCCCCCCCCCCCCCCc1ccc(C(=O)/C=C/C(=O)O)cc1 [(2E)-4-(4-octadecylphenyl)-4-oxo-2-butenoic acid] | 105
CCCCCCCCCCCCCCCC(=O)OC(CC(=O)O)C[N+](C)(C)C.[Cl-] (racemic) [Palmitoyl-DL-Carnitine chloride] | 101
Nc1[nH]nc2nnc(-c3c(-c4ccccc4)nn4ccccc34)cc12 | 100
COC1C=COC2(C)Oc3c(C)c(O)c4c(O)c(cc([O-])c4c3C2=O)NC(=O)C(C)=CC=CC(C)C(O)C(C)C(O)C(C)C(OC(C)=O)C1C.[Na+] (stereo not given) | 101
CN1CCN(c2ccc3c(c2)NC(=C2C(=O)N=c4cccc(F)c4=C2N)N3)CC1 | 72.6
O=c1c(O)c(-c2ccccc2)oc2cc(O)cc(O)c12 [Galangine] | 91.3
CCOC(=O)C(CCc1ccccc1)NC(C)C(=O)N1C(C(=O)O)CC2CCCC21 (stereo not given) [Ramipril] | 105
CN(C)C1C(=O)C(C(N)=O)=C(O)C2(O)C(=O)C3=C(O)c4c(O)ccc(Cl)c4C(O)C3CC12.Cl (stereo not given) [Demeclocycline hydrochloride] | 96.5
Cc1nc2ccccn2c(=O)c1CCN1CCC(C(=O)c2ccc(F)cc2)CC1 [Pirenperone] | 100
CCN1CCN(C(=O)NC(C(=O)NC2C(=O)N3C(C(=O)O)=C(CSc4nnnn4C)CSC23)c2ccc(O)cc2)C(=O)C1=O (stereo not given) [Cefoperazone acid] | 103
CC1CNCCN1S(=O)(=O)c1cccc2cnccc12.Cl.Cl (stereo not given) | 105
COc1ccc(C=Cc2cc(OC)cc(=O)o2)cc1 [Yangonin] | 80.2
N#Cc1cccc(-c2c[nH]c3ncnc(N4CCOCC4)c23)c1 [3-(4-morpholino-7H-pyrrolo[2,3-d]pyrimidin-5-yl)benzonitrile] | 110
O=C(O)CCC(C(=O)O)N1C(=O)c2ccccc2C1=O [L-Glutamic acid, N-phthaloyl-] | 110
CCCCCCCCCCCCCC=CC(O)C(CO)NCCCCCCCC (stereo not given) [C8 Ceramine] | 97
Nc1ncnc2c1cnn2-c1ccccc1 | 110
CC(NC(=O)C(C#N)=Cc1ccc(O)c(O)c1)c1ccccc1 (stereo not given) [Tyrphostin AG 527] | 89.2
O=C1CC(c2ccc(O)c(O)c2)Oc2c1ccc(OC1OC(CO)C(O)C(O)C1O)c2O (stereo not given) [Flavanomarein] | 98.6
COC(=O)C1C(O)CCC2CN3CCc4c([nH]c5ccccc45)C3CC21.Cl (stereo not given) [Rauwolscine hydrochloride] | 117
NC1CCN(c2nc3c(cc2F)c(=O)c(C(=O)O)cn3-c2ccc(F)cc2F)C1 (stereo not given) [Tosufloxacin] | 102

SMILES | cell number
N#CC(=Cc1ccc(O)c(O)c1)C(=O)Nc1ccccc1 [Tyrphostin AG 494] | 94.9
CC(C)(C)c1ccc(C(O)CCCN2CCC(C(O)(c3ccccc3)c3ccccc3)CC2)cc1 (stereo not given) [Terfenadine] | 97.9 ± 12
CCCCCCCCCCCC=CCCCCCC(=O)O [7(Z)-Nonadecenoic acid] | 104
O=C(O)CCC(=O)c1ccc(-c2ccccc2)cc1 [Fenbufen] | 103
Cl.O.O=C(O)CN(CCN(CC(=O)O)Cc1ccccc1O)Cc1ccccc1O | 98.8
C#CC1(O)CCC2C3C(C)CC4=C(CCC(=O)C4)C3CCC21C (stereo not given) [Tibolone] | 96.7
Nc1nc(=O)c2ncn(CCC(CO)CO)c2[nH]1 [Penciclovir] | 103
CCOc1cc2ncc(C#N)c(Nc3ccc(F)c(Cl)c3)c2cc1NC(=O)/C=C/CN(C)C | 10
O=C(OC1Cc2c(O)cc(O)cc2OC1c1cc(O)c(O)c(O)c1)c1cc(O)c(O)c(O)c1 (stereo not given) [Epigallocatechin gallate] | 97
Cn1c(=O)c2[nH]cnc2n(C)c1=O [Aminophylline] | 115
O=C1C(=O)c2ccccc2C(O)=C1C1CCC(c2ccc(Cl)cc2)CC1 (stereo not given) [Atovaquone] | 99
CCCCN1CCCCC1C(=O)Nc1c(C)cccc1C (stereo not given) [Bupivacaine] | 108
COc1cc2ncnc(Nc3ccc(F)c(Cl)c3)c2cc1OCCCN1CCOCC1 | 101
O=C(Nc1cccc(-c2ccccc2)c1)OC1CCCCC1 [cyclohexyl [1,1'-biphenyl]-3-ylcarbamate] | 94.2
CCCCCN(CCCCC)C(=O)C(CCC(=O)O)NC(=O)c1ccc(Cl)c(Cl)c1 (stereo not given) [Lorglumide] | 91.5
COc1ccccc1N1CCN(CCN(C(=O)c2ccc(F)cc2)c2ccccn2)CC1.Cl.Cl [p-MPPF dihydrochloride] | 109
Cc1cc(C(C)(C)C)cc(C)c1CC1=NCCN1.Cl [Xylometazoline hydrochloride] | 93.3
CC(C)(C)c1ccc(S(=O)(=O)C=CC#N)cc1 | 92.1
CC1OC(OC2C(Oc3cc(O)c4c(c3)OC(c3ccc(O)cc3)CC4=O)OC(CO)C(O)C2O)C(O)C(O)C1O (stereo not given) [Naringin] | 99
CCCCCC=CCC=CC=CC=CC(SCC(NC(=O)CCC(N)C(=O)O)C(=O)NCC(=O)O)C(O)CCCC(=O)O (stereo not given) [Leukotriene C4] | 92.2
